Test systems include DU-145 prostate; K-562 leukemia; MALME-3M melanoma; MDA-MB-231 breast; RXF 393 renal; SF-268 CNS; SF-295 CNS; SF-539 CNS; UACC-257 melanoma; M14 melanoma; HCT-15 colon; HT29 colon; SNB-75 CNS; SNB-19 CNS; U251 CNS; PC-3 prostate; SK-MEL-5 melanoma; UACC-62 melanoma; SK-MEL-28 melanoma; LOX IMVI melanoma.
Holding throughout (assay): NCI-60 one-dose screen, 48 h (100 = growth as untreated, 0 = no growth, -100 = all killed)
Common to all, as to conditions: 10 µM unless noted

The structures appear in SMILES notation. About 83,000 compounds went through this panel and 20% of them were active in at least one assay; those are over-represented in the sample as a whole.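 A percent growth of 40 corresponds to 60% growth inhibition; 0 means no net growth; -100 means all cells died. Active threshold: below 10.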 A number with no mark means an inactive call. Activity calls are given as the source filed them.

Turning to `O=C1/C=C/[C@@H](O)[C@@H]2C[C@@H](O)C[C@H]2/C=C/CCC[C@@H](O)CCO1`, the growth with DU-145 prostate is 105%; with K-562 leukemia, 105%; in the assay with MALME-3M melanoma, 60.9%; in the assay on MDA-MB-231 breast, 113%; in the assay with RXF 393 renal it was 52.4%; in the assay on SF-268 CNS, 85.6%. The growth in the assay on SF-295 CNS is 89.2%; in the assay with SF-539 CNS it was 101%; in the assay with UACC-257 melanoma, 49.3%; with M14 melanoma, 77.8%; with HCT-15 colon it was 107%; in the assay with HT29 colon, 91.6%. The growth in the assay with SNB-75 CNS was 41.2%; in the assay with SNB-19 CNS, 104%; in the assay with U251 CNS, 92.3%; with PC-3 prostate, 90.6%; in the assay on SK-MEL-5 melanoma, 22.9%; in the assay with UACC-62 melanoma, 110%. Moreover, the growth with SK-MEL-28 melanoma is 28.7%.
On to `Nc1nc(NC(=O)Nc2ccc(C(=O)O)cc2)nn1-c1ccc(S(N)(=O)=O)cc1`, for which the growth is 97.3% in the assay on DU-145 prostate; 102% in the assay on K-562 leukemia; 85.7% with MALME-3M melanoma; 75.3% in the assay on MDA-MB-231 breast; 94.1% in the assay with RXF 393 renal; 95.1% in the assay with SF-268 CNS. The growth in the assay on SF-295 CNS is 104%; in the assay on SF-539 CNS, 95.9%; in the assay with UACC-257 melanoma, 89.9%; in the assay with M14 melanoma, 95.4%; in the assay on HCT-15 colon, 105%; in the assay with HT29 colon, 105%. The growth was 90.4% in the assay on SNB-75 CNS; 90.6% in the assay on SNB-19 CNS; 93.2% in the assay with U251 CNS; 83.6% in the assay with PC-3 prostate; 96.1% with SK-MEL-5 melanoma; 96.2% in the assay on UACC-62 melanoma. Besides, the growth is 98.8% in the assay with LOX IMVI melanoma and 100% with SK-MEL-28 melanoma.
In the case of `COc1ccc(C2CC(c3cc(OC)c(OC)c(OC)c3)=NO2)cc1OCCCCOc1cc2c(cc1OC)C(=O)N1CCC[C@H]1C=N2` (stereo partly drawn), the growth in the assay on DU-145 prostate was 13.4%; in the assay with K-562 leukemia it was 34.8%; in the assay with MALME-3M melanoma it was -43.1% (active); with MDA-MB-231 breast it was 11.7%; in the assay on RXF 393 renal it was -67.1% (active); with SF-268 CNS, 16.7%. Moreover, the growth is 2.46% (active) with SF-295 CNS; -39% (active) with SF-539 CNS; 24.6% with UACC-257 melanoma; -16.2% (active) with M14 melanoma; 39.8% with HCT-15 colon; -13.9% (active) in the assay with HT29 colon. The growth with SNB-75 CNS is -14.2% (active); in the assay with SNB-19 CNS, 16.5%; in the assay on U251 CNS, 4.05% (active); with PC-3 prostate, 45.8%; with SK-MEL-5 melanoma, -79.6% (active); with UACC-62 melanoma, -67.8% (active). For the same compound, the growth with SK-MEL-28 melanoma was -23.1% (active).
As for `CCOC(=O)c1c(C)nc2ccccc2c1/C=C/c1cccs1`, the growth in the assay with DU-145 prostate is 95.5%; in the assay on K-562 leukemia, 50.3%; in the assay on MALME-3M melanoma, 112%; in the assay on MDA-MB-231 breast it was 82.7%; in the assay on RXF 393 renal it was 93.8%; in the assay with SF-268 CNS, 89.4%. In addition, the growth in the assay with SF-295 CNS was 65.6%; in the assay with SF-539 CNS it was 93.2%; in the assay on UACC-257 melanoma, 91.8%; with M14 melanoma it was 93.4%; in the assay on HCT-15 colon, 58.6%; with HT29 colon, 76.3%. Also, the growth was 80.1% with SNB-75 CNS; 83.5% with SNB-19 CNS; 81.2% in the assay with U251 CNS; 60.4% in the assay on PC-3 prostate; 21% with SK-MEL-5 melanoma; 73.1% in the assay on LOX IMVI melanoma. For the same compound, the growth in the assay on SK-MEL-28 melanoma was 106%.
Regarding `Nc1nc(N)c2c(n1)NC(c1cccc(Nc3ccnc4cc(C(F)(F)F)ccc34)c1)CC(c1ccccc1)=N2` (stereo not drawn), the growth is 71.9% in the assay on DU-145 prostate; 13.5% with K-562 leukemia; 67% in the assay with MALME-3M melanoma; 58.5% with MDA-MB-231 breast; 44.9% in the assay with RXF 393 renal; 52.3% in the assay with SF-268 CNS. Moreover, the growth in the assay on SF-295 CNS was 50.1%; with SF-539 CNS, 77.1%; with UACC-257 melanoma it was 69%; in the assay on M14 melanoma it was 30.2%; in the assay with HCT-15 colon, 23.7%; with HT29 colon it was 8.53% (active). Besides, the growth with SNB-75 CNS is 48.1%; in the assay with SNB-19 CNS, 64.4%; with U251 CNS, 36.5%; in the assay on PC-3 prostate it was 39.2%; with SK-MEL-5 melanoma, 21.9%; in the assay on UACC-62 melanoma it was 73.8%. Also, the growth with SK-MEL-28 melanoma was 84%.
As for `Cc1cccc(-c2nc(Nc3ccc4ncsc4c3)c3ccccc3n2)n1`, the growth in the assay on DU-145 prostate was 90.6%; with K-562 leukemia it was 28.5%; with MALME-3M melanoma, 102%; with MDA-MB-231 breast it was 101%; in the assay on RXF 393 renal, 78.8%; in the assay on SF-268 CNS it was 98%. Moreover, the growth is 88.7% in the assay on SF-295 CNS; 98.1% with SF-539 CNS; 81.4% in the assay with UACC-257 melanoma; 64% in the assay with M14 melanoma; 70.7% with HCT-15 colon; 43.1% in the assay with HT29 colon. Besides, the growth in the assay with SNB-75 CNS is 105%; with SNB-19 CNS it was 102%; with U251 CNS it was 77%; with PC-3 prostate, 14.7%; in the assay on SK-MEL-5 melanoma, 42.4%; in the assay with LOX IMVI melanoma, 93.2%. Moreover, in the assay with SK-MEL-28 melanoma, the growth is 98.2%.
For `Cc1nc2c(=O)nc3s/c(=C\c4ccco4)c(=O)n3c2nc1C`, the growth was 103% in the assay on DU-145 prostate; 102% in the assay on K-562 leukemia; 82.1% with MALME-3M melanoma; 93.8% with MDA-MB-231 breast; 112% in the assay with RXF 393 renal; 100% in the assay on SF-268 CNS. Besides, the growth in the assay on SF-295 CNS is 91.2%; with SF-539 CNS, 90.3%; in the assay on UACC-257 melanoma, 96.1%; in the assay with M14 melanoma, 93.7%; in the assay on HCT-15 colon it was 106%; in the assay with HT29 colon, 100%. In addition, the growth is 85.4% in the assay on SNB-75 CNS; 96.8% in the assay on SNB-19 CNS; 93.5% with U251 CNS; 97.6% in the assay on PC-3 prostate; 104% in the assay with SK-MEL-5 melanoma; 90.2% with LOX IMVI melanoma. Besides, the growth with SK-MEL-28 melanoma is 100%.
Regarding `CCCCCCCCCCCCCOC(=O)c1c(C)[nH]c(/C=C2\N=C(c3ccc[nH]3)C=C2OC)c1C`, the growth in the assay with DU-145 prostate was 29.3%; in the assay with K-562 leukemia, 5.53% (active); in the assay with MALME-3M melanoma it was 41.8%; in the assay with MDA-MB-231 breast, 19.6%; in the assay with RXF 393 renal, 27.7%; with SF-268 CNS, 34.2%. The growth with SF-295 CNS is 49.9%; in the assay on SF-539 CNS, 10.8%; in the assay with UACC-257 melanoma, 38.7%; with M14 melanoma, 1.88% (active); with HCT-15 colon it was 4.86% (active); with HT29 colon, 8.1% (active). In addition, the growth with SNB-75 CNS was 21.2%; in the assay on SNB-19 CNS it was 48.1%; in the assay with U251 CNS it was 23.9%; with SK-MEL-5 melanoma, -89.1% (active); in the assay on UACC-62 melanoma, -19.1% (active); in the assay on LOX IMVI melanoma, -56.4% (active). Moreover, in the assay on SK-MEL-28 melanoma, the growth was 30.2%.

Source of the values: PubChem BioAssay (NCI).
